Data on 13 molecules can be found in the supplement of paper PMC8975748.

Each structure is given as a SMILES string. Counter-ions that a name gives are not always drawn.

The test system of the experiment is Saccharomyces cerevisiae BY4741 SeMeCo community. In words: z-score of subpopulation abundance vs DMSO median, subpopulation auxotrophic for HL; higher = larger share of this subpopulation than in DMSO controls. The following applies: 10 µM; 24 h; SM minimal medium; subpopulation (auxotrophy): HL. Summed up:
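A Saccharomyces cerevisiae BY4741 community carried four plasmids, each restoring one auxotrophy and encoding a distinct fluorescent protein. It was pre-grown overnight to OD600 1.0, diluted to 0.3, and 70 µl was added to 384-well plates acoustically predosed with library drugs (10 µM final), then grown 24 h in minimal SM medium. Cells were paraformaldehyde-fixed and imaged by automated confocal microscopy, with single-auxotroph fluorescent strains setting thresholds and autofluorescence correction. Each subpopulation's abundance was scored as a z-score against the vehicle-well median.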
With `COc1ccc(NS(=O)(=O)c2ccc(N)cc2)nn1` [Sulfamethoxypyridazine], the “z-score of subpopulation abundance” value is -1.05. As for `CNCCCN1c2ccccc2CCc2ccccc21` [Desipramine Hydrochloride], the figure is 0.02. As for `Oc1ccc([C@H]2COc3cc(O)ccc3C2)cc1` [Equol], the figure is -0.02. For `Cc1[nH]c(=O)c(C#N)cc1-c1ccncc1` [Milrinone], the “z-score of subpopulation abundance” value was -0.41.

In the case of `Cc1ccc(O)c([C@H](CCN(C(C)C)C(C)C)c2ccccc2)c1` [Tolterodine tartrate], the “z-score of subpopulation abundance” value is -0.22. In the case of `CCN(CC)CCOC(=O)c1ccc(N)cc1` [Procaine], the “z-score of subpopulation abundance” value is -0.79.

Turning to `O=C(O)c1cc(/N=N/c2ccc(O)c(C(=O)O)c2)ccc1O` [Olsalazine Sodium], the “z-score of subpopulation abundance” value was -0.76.

In the case of `CCC(C)(Oc1ccc(C2(c3ccc(OC(C)(CC)C(=O)O)cc3)CCCCC2)cc1)C(=O)O` (stereo not drawn) [Clinofibrate], the “z-score of subpopulation abundance” value was -0.48.

`COc1cc2c(cc1OC)C(=O)C(CC1CCN(Cc3ccccc3)CC1)C2` (stereo not drawn) [Donepezil]: the “z-score of subpopulation abundance” value came out at 0.47. As for `NC(=O)[C@@H]1CC[C@@H]2CN1C(=O)N2OS(=O)(=O)O` [Avibactam sodium], the figure is -0.05; as for `CN1[C@@H]2CC[C@H]1C[C@@H](OC(c1ccccc1)c1ccccc1)C2` [Benztropine mesylate], 0.19. Under `C#C[C@]1(O)CC[C@H]2[C@@H]3CCC4=CCCC[C@@H]4[C@H]3CC[C@@]21C` [Lynestrenol] stands -0.15; under `CC(C)(C)C(=O)OCOC(=O)[C@@H]1N2C(=O)[C@@H](/N=C/N3CCCCCC3)[C@H]2SC1(C)C` [Pivmecillinam hydrochloride], 0.29.
